Test results reported in PubChem BioAssay AID1903 (Southern Research Specialized Biocontainment Screening …, 2009).
Several values for one entry are separate records, joined by “and”; a condition that tells them apart may be missing. Equal values may be shown once. Among all 310,000 compounds or so, about 1,200 (0.39%) were called active. No rule for the calls is given here. Only a sample is shown. Results with a measured potency or affinity are listed apart.

molecular target: Large T antigen (Simian virus 40) (UniProt P03070); test: TAg ATPase/helicase activity blockers – biochemical (AID 1903); conditions: SV40 large T antigen ATPase/helicase inhibition assay; at 20 µM; hits give high values
Sequence (P03070 whole entry, looked up): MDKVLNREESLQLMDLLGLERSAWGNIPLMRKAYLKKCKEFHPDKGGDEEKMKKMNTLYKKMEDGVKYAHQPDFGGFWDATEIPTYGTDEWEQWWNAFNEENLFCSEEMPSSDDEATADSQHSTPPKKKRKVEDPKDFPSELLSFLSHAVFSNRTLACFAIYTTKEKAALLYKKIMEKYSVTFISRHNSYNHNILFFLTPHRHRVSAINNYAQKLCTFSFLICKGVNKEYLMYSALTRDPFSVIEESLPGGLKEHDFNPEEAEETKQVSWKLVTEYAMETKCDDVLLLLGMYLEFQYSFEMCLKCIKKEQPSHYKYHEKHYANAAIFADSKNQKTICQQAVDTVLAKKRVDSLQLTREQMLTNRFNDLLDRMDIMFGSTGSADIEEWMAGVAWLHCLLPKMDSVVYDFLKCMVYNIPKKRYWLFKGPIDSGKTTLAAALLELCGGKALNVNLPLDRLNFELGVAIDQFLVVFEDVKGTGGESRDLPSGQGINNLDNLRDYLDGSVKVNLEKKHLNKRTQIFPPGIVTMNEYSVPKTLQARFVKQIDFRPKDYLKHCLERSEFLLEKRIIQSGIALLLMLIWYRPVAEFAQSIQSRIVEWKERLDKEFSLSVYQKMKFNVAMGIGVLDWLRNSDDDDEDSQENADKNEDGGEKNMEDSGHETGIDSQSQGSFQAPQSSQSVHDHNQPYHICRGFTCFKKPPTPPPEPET

inhibition, inactive:
CC(C)c1ccc(NC(=O)CSc2nc(-c3ccccc3F)nc3nc[nH]c23)cc1 3.55%, CCOc1ccc(CCNC(=O)CCC(=O)Nc2ccc3nc(N4CCN(C)CC4)cc(C)c3c2)cc1OCC 2.93%, O=C(CN1CCCCC1)N1c2ccccc2CCc2ccccc21 0.59%, O=C(CCl)N1c2ccccc2CCc2ccccc21 8.1%, Cc1cc(NS(=O)(=O)Cc2ccccc2)no1 3.2%, CCCN(C(=O)c1ccc(N(C)S(=O)(=O)c2ccc(C)cc2)cc1)C1CCS(=O)(=O)C1 (stereo not drawn) 11%, Cc1ccc(C)c(NS(=O)(=O)c2ccc(OCC(=O)N3CCOCC3)cc2)c1 4.78%, COc1cc(C(=S)N2CCCCC2)ccc1O 29.3%, COc1cc(C(=O)OCCN2CCCCC2)ccc1O 29.6%, O=C(NCCOc1ccccc1)C1CCC(=O)N(CCc2ccccn2)C1 (stereo not drawn) 5.44%, CN(C)c1ccc(C2/C(=C(/O)c3ccc(Br)cc3)C(=O)C(=O)N2C)cc1 (stereo not drawn) 8.15%, CC(C)C[C@H](NC(=O)[C@@H]1Cc2c([nH]c3ccccc23)C2c3ccccc3C(=O)N21)C(=O)NCC1CCCO1 (stereo partly drawn) 8.64%, Cc1ccc(/C=C2\CCOC2=O)cc1 10.9%, O=C1OCC/C1=C\c1ccccc1 6.44%, CC(NC(=O)c1cc(S(=O)(=O)N2CCCC2)cn1C)c1ccccc1 (stereo not drawn) 5.41%, CN1C(C(=O)NCCc2cccs2)CC2Cn3c(nc4ccccc43)C21 (stereo not drawn) 21.1%, Cc1ccc2cc3c(N)c4c(C)ccc(C)c4nc3nc2c1 1.71%, CCc1ccc2nc3nc(C)cc(C)c3c(N)c2c1 17.6%, Cc1cc2cc3c(=O)[nH]c(=O)[nH]c3nc2cc1C -1.5%, Nc1[nH]nc2nc3ccccc3cc12 36%, CC1(C)Cc2nc3n[nH]c(N)c3cc2CO1 -1.93%, CCc1ccc2nc(N)sc2c1 9.15%, CCn1cc(CNC(=O)c2cc(-c3ccccc3OC)nc3ccccc23)c(C)n1 4.15%, O=C(c1ccc(Cl)cc1)c1oc2ccccc2c1CS(=O)(=O)c1ccccc1 1.36%, c1ccc(Oc2ccc3ccccc3n2)cc1 7.16%, COc1ccc(N(CC(=O)N2CCOCC2)S(C)(=O)=O)cc1OC 4.22%, CCCCn1c(=O)[nH]c(=O)c2c(C(=O)OCC)cc(-c3cccs3)nc21 4.89%, Cc1cc(NC(=O)c2cc(C(C)C)on2)nn1Cc1ccc(Cl)cc1 -0.65%, COC(=O)c1[nH]c2cccc(OC)c2c1NC(=O)CCN1CCSCC1 2.77%, CCN(CC)C(=O)C1CCC(CNS(=O)(=O)c2cccc3nsnc23)CC1 (stereo not drawn) 5.44%, COc1ccccc1C(=O)NCCC(=O)Nc1nc2ccccc2[nH]1 10.6%, CCOC(=O)/C(C#N)=C1/C(=O)N(Cc2ccccc2)c2ccccc21 11%, CCCCN1C(=O)/C(=C(/C#N)C(=O)N2CCCC2)c2ccccc21 7.04%, O=C(CN1C(=O)C2CCCCC2C1=O)Nc1nc(-c2ccc(F)cc2)cs1 (stereo not drawn) 12.1%, COc1ccc(Nc2cccc(Cl)c2)c(C(=O)O)c1 33.4%, COc1ccc(Nc2ccccc2C(=O)O)cc1 31.6%, COc1cc(/C=N/Nc2ccccn2)cc(OC)c1O 29.8%, Cn1c(N/N=C\c2cccc(O)c2)cc(=O)n(C)c1=O -5.57%, COc1ccc(/C=N/Nc2nc(=O)[nH]nc2C)cc1OC 13.7%, COc1ccc(/C=N/Nc2cc(=O)n(C)c(=O)n2C)cc1OC 9.25%, COc1cc(/C=N/Nc2ccc(C(=O)O)cc2)ccc1O 29.4%, COc1ccc(/C=N/Nc2ccccn2)cc1O 36.9%, COc1cc(/C=N/Nc2nc(C)cc(=O)[nH]2)ccc1O 35.4%, COc1ccc(/C=N/Nc2ccccn2)cc1OC 9.61%, CC(=O)c1sc(NC(=O)COc2ccccc2)nc1C 3.21%, CC(C)CCNC(=O)C(=O)Nc1cc2c3c(c1)CCC(=O)N3CCC2 -2.67%, COC(=O)c1ccc(CNC(=O)C23CC4CC(CC(C4)C2)C3)cc1 -3.62%, CCCCc1oc2c(c(=O)c1C)C(=O)CC(c1ccccc1)C2 (stereo not drawn) 4.52%, CCC(=O)N1CCN(c2ccc(NC(=O)c3ccc(C#N)cc3F)cc2Cl)CC1 6.06%, CCc1ccc(NC(=O)C(=O)N/N=C(\C)CC(=O)Nc2ccccn2)cc1 11.4%, CCC(NC(=O)c1ccc(C#CC2(O)CCCCC2)cc1)C(=O)O (stereo not drawn) 8.73%, COc1ccc(/C=N/NC2=NCCCCC2)cc1 -2.48%, CCc1nnc(N/N=C/c2ccc(O)c(OC)c2)n1N 38%, COc1cc(/C=N/Nc2nn3cnnc3c3ccccc23)ccc1O 8.69%, COc1cc(/C=N/Nc2ccccc2)ccc1O 27.7%, Oc1ccc(/C=N/NC2=NCCCCC2)cc1 25.1%, COc1cccc2c(N/N=C/c3ccccc3)cc(C)nc12 4.18%, COc1ccc(OC)c(/C=N/Nc2nncn2/N=C/c2cc(OC)ccc2OC)c1 12.7%, COc1ccc(/C=N/Nc2cc(C)nc3c(C)cccc23)cc1 4.3%, CCc1ccc(NC(=O)C2CCN(S(=O)(=O)c3ccc4c(c3)N(C(C)=O)CCO4)CC2)cc1 -0.74%, Cc1ccc(S(=O)(=O)NCCCN2CCCC2)cc1 13.3%, c1ccc(CNc2nc3ccccc3n2CCN2CCOCC2)nc1 7.87%, Cc1ccc(NC(=O)c2nc[nH]c2C(=O)N2CCC(C)CC2)cc1 9.16%, O=C(Cn1nc(-c2cccs2)ccc1=O)Nc1ccc(Br)cc1 3.47%, O=C1CC(C(=O)Nc2ccc(Cl)cc2[N+](=O)[O-])C2(CCCCC2)O1 (stereo not drawn) 6.86%, COc1ccccc1OCc1nn[nH]n1 11.9%, CCC1CCCCN1CCCNC(=O)c1cc2c(=O)[nH]c3ccccc3c2n1C (stereo not drawn) 8.49%, O=C(Nc1c(Cl)cc(Cl)cc1-c1nc2ccccc2s1)c1ccc(Br)o1 6.8%, COC(CN(C)C(=O)c1ccc(CS(=O)(=O)c2ccccc2C)o1)OC 6.06%, Cc1nnc(-c2ccccc2)c[n+]1[O-] 2.44%, Oc1c(Br)cc(/C=N/n2c(-c3ccccc3)n[nH]c2=S)cc1Br 29.7%, Oc1c(Br)cc(/C=N/n2c(-c3ccccc3)n[nH]c2=S)c(O)c1Br 30.1%, CCOC(=O)N/N=C(/C)c1ccc(N2C(=O)C3CCCCC3C2=O)cc1 (stereo not drawn) 11.8%, O=C(O)c1ccc(N(Cc2ccccc2)S(=O)(=O)c2ccccc2)cc1 1.43% and 0.12%, CN(C[C@H](Cc1ccccc1)N(C[C@H](Cc1ccccc1)N(CCc1cc(C(F)(F)F)cc(C(F)(F)F)c1)N=O)N=O)N=O 0.235%, Cc1cc(C)cc(OCC(=O)OCC(=O)Nc2c(C)n(C)n(-c3ccccc3)c2=O)c1 15.2%, O=C(CN1CCN(c2ccc(F)cc2)CC1)Nc1ccc2c(c1)OCCO2 8.68%, CCC(=O)c1ccc(OCC(=O)OCC(=O)Nc2c(C)n(C)n(-c3ccccc3)c2=O)cc1 12.3%, N#Cc1ccsc1NC(=O)CN1CCN(c2ccccc2)CC1 9.52%, Cc1c(NC(=O)CN2CCN(c3ccccc3)CC2)c(=O)n(-c2ccccc2)n1C 3.86%, COc1ccc(N2CCN(CC(=O)Nc3sccc3C#N)CC2)cc1 8.41%, Cc1c(NC(=O)CN2CCN(c3ccc(F)cc3)CC2)c(=O)n(-c2ccccc2)n1C 6.05%, O=C(CN1CCN(c2ccccc2)CC1)Nc1ccc2c(c1)OCCO2 -0.06%, CCOc1ccc(C2/C(=C(/O)c3ccc4c(c3)CC(C)O4)C(=O)C(=O)N2CCCn2ccnc2)cc1OCC (stereo not drawn) 2.21%, Cc1ccsc1/C=N/NC(=O)c1cccnc1 10.3%, COc1cccc(N/C=C/C(=O)c2ccc(OC)c(OC)c2)c1 15.6%, Cc1cc(NC(=O)c2ccc3c(c2)C(=O)N(C)C3=O)no1 21.4%, COc1ccccc1C(=O)Nc1cccc2c1CCCC2 3.42%, Cc1cc(CNC(=O)CCc2nnc(CCCc3ccccc3)o2)nn1C 23%, Cc1cccc(N(CC(=O)NCc2ccc3c(c2)OCO3)C(=O)CCC(=O)Nc2ccccn2)c1 3.36%, c1ccc(OCCOCCSc2ncccn2)cc1 3.66%, COc1cccc(-c2ccc3nnc(SCC(=O)N4CCOCC4)n3n2)c1 8.56%, COc1cc(OC)c(C(=O)OCC(=O)N2CCOCC2)cc1OC -1.18%, CC(C)(C)NC(=O)NC(=O)CN1CCN(c2ccccc2)CC1 -1%, COc1ccc(N2CCN(CC(=O)Nc3cc(C)on3)CC2)cc1 12.3%, CC(=O)c1ccc(N2CCN(CC(=O)Nc3cc(C)on3)CC2)cc1 11.5%, COc1ccc(N2CCN(CC(=O)NC(=O)NC(C)(C)C)CC2)cc1 22.3%, CCCN(CC(=O)Nc1ccc(Cl)cc1Cl)Cc1cc(=O)n2ccsc2n1 -0.76%
